# Measured values from ChEMBL document CHEMBL4513135, “CO-ADD screening of IQOG CSIS (Spain) compounds”.
# Potency and affinity values are given separately.
# System: Escherichia coli
# Details: Concentration 32 ug.mL-1; ASSAY_TEST Inhibition of Bacterial Growth; detection method Absorption (OD600); MEDIA CAMHB; plate type 384well; NBS; CORNING #3640; time 18 hr
row,SMILES,Inhibition
1,C#CCNC(=O)c1cc2cc(OCCCC3CCN(Cc4ccccc4)CC3)ccc2[nH]1,-12.4%
2,COc1cccc(C2C(C#N)=C(N)Oc3[nH]nc(C)c32)c1 (stereo not given),6.61%
3,CC1CN(C)c2c(C#N)c(-c3ccccc3)c(C#N)c(=N)n21 (stereo not given),-6.63%
4,N#Cc1cc(Br)cc(Br)c1N,14.62%
5,N#Cc1cc(C#N)c(NCCCCC2CCN(Cc3ccccc3)CC2)nc1N,-9.24%
6,N#Cc1cc(C#N)c(NCCC2CCN(Cc3ccccc3)CC2)nc1N,-25.69%
7,O=C(N/N=C/c1ccc([N+](=O)[O-])cc1)c1cc2ccccc2[nH]1,10.51%
8,N#Cc1cc(C#N)c(N2CCC(Cc3ccccc3)CC2)nc1N,-8.44%
9,CNC(=O)c1c(Cl)c2cc(OCc3ccccc3)ccc2n1C,-12.2%
10,N#Cc1cc(C#N)c(Cl)nc1N,7.53%
11,Nc1n[nH]c2c1C(c1ccccc1)CC(=O)N2 (stereo not given),-4.9%
12,C#CCNc1cccc(F)n1,-22.48%
13,OCc1c(-c2ccc(Br)cc2)nc2ccccn12,0.77%
14,COc1nc2ccccc2cc1C=O,18.39%
15,Cc1ccc(C2c3c(nc4c(c3N)CCCC4)Oc3ccc4ccccc4c32)cc1 (stereo not given),-5.39%
16,Cc1ccc(C(O)SNNc2nc(C)nc3c2c(C)nn3-c2ccccc2)cc1 (stereo not given),5.46%
17,O=C(N/N=C/Cc1ccccc1)c1cc2ccccc2[nH]1,9.88%
18,CC1Cc2ccccc2N1/N=C/c1ccccc1 (stereo not given),-3.55%
19,O=C(O)c1cc2ccccc2[nH]1 [INDOLE-2-CARBOXYLIC ACID],18.03%
20,O=C(NN=Cc1c[nH]c2ccccc12)c1cccc2ccccc12,10.09%

row,SMILES,Inhibition
1,O=C(NNCc1c[nH]c2ccccc12)c1cccc2ccccc12,3.58%
2,Cc1ccccc1-c1c(C=N)c(N)nc2c1S(=O)(=O)OC2(C)C,8.66%
3,Cn1c(C(=O)O)cc2ccccc21,5.49%
4,CC(=O)NCCc1ccccc1,11.94%
5,CCOc1nc(N)c(C#N)cc1C#N.Cl,-30.21%
6,CC1=C(C(=O)O[C@@H]2C[C@@]3(C)CC[C@H]2C3(C)C)C(c2ccccc2)C(C#N)=C(N)O1 (stereo not given in full),16.17%
7,COc1ccc(C2c3c(ccc4ccccc34)OC(=NBr)C2(Br)C#N)cc1 (stereo not given),-19.75%
8,CC(=O)Nc1n[nH]c2nc(N)c(C#N)c(-c3ccccc3)c12,1.16%
9,N#Cc1cc2c(N)n[nH]c2nc1N,10.46%
10,COc1nc2nc3c(c(N)c2cc1C#N)CCCC3.Cl,-4.74%
11,CCOc1nc2nc3c(c(N)c2cc1C#N)CCCC3,-2.83%
12,C#CCN(C)c1nc(Sc2ccccc2)c(C#N)c(-c2ccccc2)c1C#N,1.09%
13,COc1nc2nc3c(c(N)c2cc1C#N)CN(Cc1ccccc1)CC3,4.83%
14,CC(C)NNC(=O)Cc1c[nH]c2ccccc12,9.11%
15,COc1ccc(C2c3c(nc4c(c3N)CCCC4)Oc3ccc4ccccc4c32)cc1 (stereo not given),4.53%
16,N#Cc1cccnc1N,-3.89%
17,Cn1ccnc1C1c2ccc3ccccc3c2Oc2nc3c(c(N)c21)CCCCC3 (stereo not given),-12.42%
18,Cl.ClCCCCCN1CCCCC1,1.26%
19,O=C1OC(c2ccccc2)=NC1=Cc1ccc(Cl)cc1,10.9%
20,Cl.OCC1CCN(Cc2ccccc2)CC1,15.91%
